According to PubChem BioAssay (NCI):
About 79,000 compounds went through this panel and 15% of them were active in at least one assay; those are over-represented in the sample as a whole. No stated cut-off is given here; in the data, active means growth inhibition above about 70%; inactive means the rest.

Key:
[1] = NCI Yeast Anticancer Drug Screen. Data for the rad50 strain (AID 155);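 further: 0% = growth of vehicle-only cultures of the same strain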; details: S. cerevisiae rad50 strain growth inhibition; at 50.0 µM; stronger effect = higher value
Outline: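 A DNA repair-deficient yeast mutant serves as the test organism; compound-induced growth inhibition is calculated against vehicle-treated cells.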

[2] = NCI Yeast Anticancer Drug Screen. Data for the mec2-1 strain (AID 157); details: S. cerevisiae mec2-1 strain, at 50.0 µM, stronger effect = higher value
Outline: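 Vehicle-treated cultures served as reference for growth inhibition of compound-exposed mec2-1 yeast.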

[3] = NCI Yeast Anticancer Drug Screen. Data for the sgs1 mgt1 strain (AID 161);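 further: 0% = growth of cultures given vehicle only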; details: S. cerevisiae sgs1 mgt1 strain, at 50.0 µM, stronger effect = higher value
Outline: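 Mutant yeast exposed to compound; growth scored against vehicle-only wells.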

[4] = NCI Yeast Anticancer Drug Screen. Data for the cln2 rad14 strain (AID 165);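 further: 0% = growth equal to vehicle treated cultures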; details: S. cerevisiae cln2 rad14 strain, at 50.0 µM, stronger effect = higher value
Outline: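 Each compound was tested on cln2 rad14 yeast. Inhibition of growth was calculated against vehicle-exposed controls.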

[5] = NCI Yeast Anticancer Drug Screen. Data for the bub3 strain (AID 167); details: S. cerevisiae bub3 mutant strain, at 50.0 µM, stronger effect = higher value
Outline: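 Inhibition values come from growth of compound-treated mutant yeast normalised to vehicle-treated controls.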

[6] = NCI Yeast Anticancer Drug Screen. Data for the mlh1 rad18 strain (AID 175); details: S. cerevisiae mlh1 rad18 strain growth inhibition; at 50.0 µM; stronger effect = higher value
Outline: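 Vehicle-treated cultures served as the reference for growth inhibition in a yeast strain carrying DNA damage repair alterations exposed to each compound.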

Measured: growth inhibition

COC(=O)[C@@]12OC[C@]34[C@H]([C@@H](O)[C@@H]1O)[C@@]1(C)CC(=O)C(O)=C(C)[C@@H]1C[C@H]3OC(=O)[C@H](OC(=O)/C=C(\C)C(C)CO)[C@@H]24 (stereo partly specified)
inactive: [1] -0.7% | [2] -16.7% | [3] -13.3% | [4] -1.7% | [5] -18.9% | [6] -28.8%

CC(C)(O)c1c(F)c(F)c(F)c(F)c1F
inactive: [1] 17.2% | [2] -13.7% | [3] 5.1% | [4] 17.6% | [5] 27.8% | [6] 7.15%

COc1cc(C(=O)NO)c(Br)c(OC)c1OC
inactive: [1] -3.5% | [2] 9.5% | [3] -4.35% | [4] -5.6% | [5] -7.2% | [6] -3.7%

O=C(COc1ccc(Cl)cc1)N1N=C(c2ccc(Cl)cc2)CC1(O)c1ccccc1 (stereo unspecified)
inactive: [1] -15.8% | [2] -29.8% | [3] -8.9% | [4] 0.85% | [5] -18.2% | [6] -10.6%

CC(C)CCC[C@@H](C)[C@H]1CC[C@H]2[C@@H]3C[C@@H](O)[C@@]4(O)C[C@@H](O)CC[C@]4(C)[C@H]3CC[C@]12C
inactive: [1] 27.6% | [2] 8.65% | [3] 14.1% | [4] -12.4% | [5] -7.25% | [6] 19.5%

Cc1ccc(S(=O)(=O)CC(=O)NC(N)=O)cc1
inactive: [1] -5% | [2] -1.1% | [3] -5.2% | [4] -2.1% | [5] -1.15% | [6] -7.3%

C[N+]1(C)N=C(c2ccccc2)C=C1[O-]
inactive: [1] 13.4% | [2] -9.75% | [3] -6.65% | [4] -53.9% | [5] -2.5% | [6] -3.85%

O=C(O)c1cc(=O)[nH]c(SCc2ccccc2)n1
inactive: [1] -9.7% | [2] -20.1% | [3] -28.5% | [4] -30.2% | [5] -20.8% | [6] -5.35%

N=c1oc2ccccc2cc1-c1nc2ccccc2c(=O)[nH]1
inactive: [1] -1.75% | [2] -3.25% | [3] 4.5% | [4] 11.7% | [5] -13.4% | [6] 17.3%

Nc1nnnn1C(=O)NCCCl
inactive: [1] -6.55% | [2] 0.6% | [3] -6.45% | [4] -24.8% | [5] -20.4% | [6] -5.25%

O=C1c2ccccc2C(=O)N1CCCO
inactive: [1] -4.55% | [2] -1.9% | [3] -15.4% | [4] -23.8% | [5] -17.7% | [6] 8.9%

CCCCCCCCCC(=O)OCCCC(CCCOC(=O)CCCCCCCCC)OC(=O)CCCCCCCCC
inactive: [1] -19.9% | [2] -6.85% | [3] -6.25% | [4] -23.9% | [5] -16.4% | [6] -26.6%

CCNC(CC1CCCCC1)C(=O)O (stereo unspecified)
inactive: [1] -6.15% | [2] 7.5% | [3] -1.8% | [4] 14.2% | [5] 13.2% | [6] 6.35%

CC(=O)OCCOCNC(=S)NCc1ccco1
inactive: [1] 11.2% | [2] -7.25% | [3] -40% | [4] 9.3% | [5] 5.85% | [6] -10.3%

O=C1C(=Cc2ccc([N+](=O)[O-])o2)C(=O)N(CCc2ccccc2)S(=O)(=O)N1CCc1ccccc1
inactive: [1] 38.9% | [2] -3.65% | [3] 10.8% | [4] -22.5% | [5] -6.6% | [6] 2.4%

N#CC(c1ccc(Cl)cc1)c1ccc(N(CCO)CCO)cc1 (stereo unspecified)
inactive: [1] 9.4% | [2] 1.25% | [3] 2.75% | [4] 5.85% | [5] -12.1% | [6] 13.8%

N#Cc1cccc(Nc2ccccc2SSc2ccccc2Nc2cccc(C#N)c2)c1
inactive: [1] 13.1% | [2] 7.6% | [3] 17.5% | [4] -7.4% | [5] 3.95% | [6] 12.8%

CN(C)c1ncnc2c1ncn2CC(O)CN (stereo unspecified)
inactive: [1] -7.9% | [2] -8.65% | [3] -15.8% | [4] 4.4% | [5] 5.4% | [6] -17.2%

COc1ccc(C2SC(N)=Nc3c2c(C)nn3C(=O)c2ccc(Cl)cc2)cc1 (stereo unspecified)
inactive: [1] 3.7% | [2] -14.8% | [3] 22.6% | [4] -18.1% | [5] -11.3% | [6] 7.8%

Ic1ccc(Nc2ncnc3sc4c(c23)CCCC4)cc1
inactive: [1] 24.2% | [2] -14% | [3] -16.9% | [4] 15.8% | [5] 7.25% | [6] -7.65%

Nc1cc(C(=O)O)cc2ccccc12
inactive: [1] 14.8% | [2] -5.35% | [3] 0.1% | [4] -7.95% | [5] -2.95% | [6] 26.6%

NC(=O)c1c[n+]([O-])ccc1[N+](=O)[O-]
inactive: [1] 40.1% | [2] 5.3% | [3] 34.8% | [4] 28.1% | [5] -14.8% | [6] 18.2%

CCCCc1nc(CCCC)nc(CCCC)n1
inactive: [1] -6.75% | [2] -14.2% | [3] -12.8% | [4] -2.45% | [5] -2.8% | [6] 1.15%

Fc1cc(Cl)c(F)cc1Cl
inactive: [1] -18% | [2] -17.8% | [3] -18.2% | [4] -27.3% | [5] -12.4% | [6] -27.4%

Cc1ccc2nc(-c3ccc(CSC(=N)N)cc3)oc(=O)c2c1
inactive: [1] 40.2% | [2] 43.5% | [3] 45.6% | [4] 20.9% | [5] 19.1% | [6] 42%

C=C1C(OC(=O)/C=C/c2ccccc2)CC(OC(C)=O)C2(C)C1CC1CC(OC(C)=O)C(C)=C(C(OC(C)=O)C2OC(C)=O)C1(C)C (stereo unspecified)
inactive: [1] 38.5% | [2] 6.35% | [3] 14.1% | [4] 21.4% | [5] 25.4% | [6] 24.5%

O=[N+]([O-])c1ccc2[nH]ccc2c1
inactive: [1] 8.75% | [2] -4.25% | [3] -2.7% | [4] 10.7% | [5] 3.6% | [6] 7.5%

COc1ccc(OC)c(/C=C2/C(=O)N(c3ccccc3)N=C2C)c1
inactive: [1] -7.55% | [2] -1.25% | [3] 5.6% | [4] -1.85% | [5] 15.5% | [6] 4.75%

Cc1cc(C)c([N+](=O)[O-])cc1[N+](=O)[O-]
inactive: [1] 7.5% | [2] 5.5% | [3] 9.45% | [4] -1.25% | [5] -3.4% | [6] 5.15%

CCOC(=O)c1ccc(NC(=O)Nc2cc(Cl)ncn2)cc1
inactive: [1] 10.1% | [2] -6.55% | [3] 9.15% | [4] -22.9% | [5] 10.3% | [6] -6.15%

COc1cccc2c1C(=N)c1c(O)c3c(c(O)c1C2=O)C[C@@](O)(C(=O)CO)C[C@@H]3OC1CC(N)C(O)C(C)O1 (stereo partly specified)
inactive: [1] 55.4% | [2] 23.2% | [3] -8.7% | [4] 22.4% | [5] -16.9% | [6] -13.9%

O=C(CN1CCOCC1)NC(=O)c1ccccc1
inactive: [1] -3.6% | [2] -3.6% | [3] 6.25% | [4] 1.5% | [5] -0.1% | [6] -10.7%

Cc1nc(NCCNCCO)nc2c1C(=O)Nc1ccccc1N2
inactive: [1] -43.9% | [2] -50.8% | [3] -7.65% | [4] -5.3% | [5] -3.9% | [6] -38.8%

CCCCCCCCCCCCCCCCCCCCCCCCCCCCCCS(=O)(=O)Cl
inactive: [1] 14.7% | [2] 28.1% | [3] 16.9% | [4] 18.8% | [5] 33.9% | [6] -18.9%

CCCCCCCCCC(=O)OC
inactive: [1] -24.1% | [2] -16.9% | [3] 8.4% | [4] -12.8% | [5] -0.25% | [6] 6.2%

CC(CC(=O)Nc1ccc(NC(=O)CC(C)N=NC(N)=S)cc1)N=NC(N)=S (stereo unspecified)
inactive: [1] 30.6% | [2] 3.95% | [3] -5.35% | [4] -27.2% | [5] 1.75% | [6] 14%
